Giardia killer: kills Giardia lamblia. AID 540267. Giardia lamblia trophozoite viability. 340,000 compounds, 0.15% hits. activity change, % at 7.66 µM, hits read low; in the data active = activity change below about -80%; inconclusive = between about -30% and that limit;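 also: parasites exposed to compound for two days anaerobically before the ATP read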
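Anaerobic 48 hrs incubation at 37 deg C of 100 trophozoites/well with test compounds; ATPLite 1-Step luminescence, 15-30 min RT, reports cellular ATP as viability.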
Pin1 inh: blocks the human prolyl isomerase Pin1. Q13526. Pin1 FP peptide displacement, HiFluor488, 10 min. Potency, µM (doses to about 115 µM), hits mostly inhibitors. 390,000 compounds, 0.009% hits; active = well fitted inhibition curve with a large enough effect in the polarisation, with a control signal flat, not every such curve was filed as active; inconclusive = small, poorly fitted or top-dose-only effect, or effect the other way, or a change in a side signal; inactive = no such curve, though single readings can be large or run the other way; the % refers to the polarisation
Target sequence (Q13526 whole entry, looked up): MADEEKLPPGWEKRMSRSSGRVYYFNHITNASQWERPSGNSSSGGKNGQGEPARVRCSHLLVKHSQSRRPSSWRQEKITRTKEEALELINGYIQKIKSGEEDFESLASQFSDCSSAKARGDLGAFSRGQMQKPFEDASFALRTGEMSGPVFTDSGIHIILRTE
rTrxR1 inhibitor: inhibitors of rat thioredoxin reductase 1. O89049. recombinant rTrxR1, NADPH fluorescence consumption, selenite substrate. Potency, µM (highest dose often 114 µM), hits mostly inhibitors. 390,000 compounds, 1% hits. AID 588453; also: nearly all actives have a fitted effect of over 65% in size
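Rat TrxR1 (90 nM in the dispensed reagent) was pre-reduced with 400 uM NADPH for 5 min at room temperature, then incubated with compound for 15 min. After 400 uM selenite was added, NADPH fluorescence (Ex 340/Em 450 nm) was followed for 8 min.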
GALK inh: galactokinase (human) inhibition; AID 1868; P51570; 270,000 compounds, 0.007% hits; Potency, µM (top dose mostly 57.5 µM), usual class: inhibitors; Purified GALK, Kinase-Glo residual ATP luminescence
Target sequence (P51570 whole entry, looked up): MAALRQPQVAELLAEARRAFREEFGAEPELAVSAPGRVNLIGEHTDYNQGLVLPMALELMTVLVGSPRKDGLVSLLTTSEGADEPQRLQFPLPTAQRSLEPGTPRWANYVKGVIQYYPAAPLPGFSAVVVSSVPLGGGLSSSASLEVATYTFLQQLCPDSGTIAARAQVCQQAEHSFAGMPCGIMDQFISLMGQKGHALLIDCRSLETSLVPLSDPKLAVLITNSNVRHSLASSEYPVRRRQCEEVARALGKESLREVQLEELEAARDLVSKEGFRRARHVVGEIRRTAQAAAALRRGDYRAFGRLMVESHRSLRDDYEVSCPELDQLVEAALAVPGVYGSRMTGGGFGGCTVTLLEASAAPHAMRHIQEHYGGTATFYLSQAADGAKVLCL
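GALK at 5 nM final was combined with compound, 35 uM ATP and 100 uM galactose in HEPES pH8.0 with MgCl2 and DTT. The reaction ran one hour at room temperature before luminescent ATP detection.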
KAT2A inh: blocks human GCN5L2 histone acetyltransferase | Q92830 | GCN5L2 HAT assay, ThioGlo1 CoA-SH fluorescence | Potency, µM (top dose mostly 58.9 µM), hits mostly inhibitors | 390,000 compounds, 0.21% hits | AID 504327
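GCN5L2 (20 nM) in 50mM HEPES pH 7.5, 0.1mM EDTA, 0.01% Tween-20 preincubated 15 min with compounds at room temperature. Reaction started with H3(1-25) 75uM, acetyl-CoA 70uM, ThioGlo1 50uM; CoA-thiol fluorescence (Ex340/Em540) read at 0 and 20 min.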
TrxR1 substrate: substrates of rat thioredoxin reductase 1 | O89049 | purified TrxR1 substrate turnover, NADPH consumption readout | Potency, µM (highest dose often 114 µM) | 390,000 compounds, 0.01% hits | AID 588456; also: nearly all actives have a fitted effect of over 50% in size
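Rat TrxR1, dispensed at 90 nM, was prereduced with 400 uM NADPH (final) for 5 min at ~22 deg C, then incubated with compound 15 min before 400 uM selenite. A first-read NADPH fluorescence drop versus no-compound background flagged substrates.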
Large screens that a line does not name were inactive; ! = not active in a repeat. Shown are actives, neighbours in structure and some others; about 1.3% of the full set was active somewhere. Unless noted, calls follow the shape of the dose curve; as a rule, active = well fitted curve in the direction sought with a large enough effect; inconclusive = small, poorly fitted or top-dose-only effect, or another doubt; inactive = no such curve, though single readings can be large; an effect the other way counts as inactive or inconclusive.

O=C(CN1C(=O)C(=O)N(Cc2ccco2)C1=O)c1c[nH]c2ccccc12	rTrxR1 inhibitor 14µM (no result: GALK inh)
CCOC(=O)c1cc(=O)n2nc(-c3ccccc3F)nc2s1	rTrxR1 inhibitor 11µM
CCC1CCCCN1S(=O)(=O)c1ccc(NC(=O)c2nc(S(C)(=O)=O)ncc2Cl)cc1 (stereo not given)	rTrxR1 inhibitor 7.1µM
Cc1ccc(-n2sc3ccccc3c2=O)cc1S(=O)(=O)N1CCCCC1	KAT2A inh 2.2µM
CN1CCc2sc(NC(=O)Cc3ccccc3)c(C(=O)Nc3ccc(Cl)cc3)c2C1	none (no result: Giardia killer, rTrxR1 inhibitor, GALK inh, KAT2A inh, TrxR1 substrate)
O=C(CNC(=O)c1ccccc1Cl)OC(C(=O)Nc1cc(C(F)(F)F)ccc1Cl)c1ccccc1 (stereo not given)	none (no result: Giardia killer, rTrxR1 inhibitor, GALK inh, KAT2A inh, TrxR1 substrate)
O=C(Nc1ccccc1N1CCOCC1)c1ccccc1[N+](=O)[O-]	none
CCOC(=O)/C=C1\CC(C(=O)OCC)Oc2c(OC)cccc21 (stereo not given)	rTrxR1 inhibitor 28µM! (no result: GALK inh)
COC(=O)C1=C[C@@H](C(=O)OC)C2C3=C(C(=O)[C@]2(C)NC(=O)c2ccccc2)[C@H](C)n2c(=O)n(-c4ccccc4)c(=O)n2[C@@H]3C1 (stereo not given in full)	none (no result: GALK inh, KAT2A inh)
[O-][n+]1c2cc(C(F)(F)F)ccc2c2n1CCN=C2c1ccc(Cl)cc1	Giardia killer -89 (no result: GALK inh)
CC1CCCC(NC(=O)COC(=O)/C=C/c2ccco2)C1C (stereo not given)	rTrxR1 inhibitor 22µM (no result: GALK inh)
Cc1ccc(NC(=O)c2cc(-c3ccc(C)o3)nc3ccccc23)cc1	rTrxR1 inhibitor 11µM
O=C(CCl)Nc1cccc(-c2cnc3ccccc3n2)c1	Giardia killer inconclusive, rTrxR1 inhibitor 20µM
CN1CCCC1CCNc1ncnc2ccc(-c3ccc4c(c3)OCO4)cc12 (stereo not given)	none (no result: Giardia killer, rTrxR1 inhibitor, GALK inh, KAT2A inh, TrxR1 substrate)
O=C1/C(=C\c2ccco2)CCC/C1=C\c1ccco1	Pin1 inh inconclusive, rTrxR1 inhibitor 2.2µM, KAT2A inh inconclusive
Cn1sc(=O)n(Cc2ccccc2)c1=O	KAT2A inh 20µM (no result: Giardia killer, Pin1 inh, rTrxR1 inhibitor, GALK inh, TrxR1 substrate)
Cc1ccnc(SCc2cc(=O)c(OC(=O)c3ccc(S(=O)(=O)N4CCCC4)cc3)co2)n1	rTrxR1 inhibitor 28µM
COC(=O)Cn1c(C)nc([N+](=O)[O-])c1Br	rTrxR1 inhibitor 16µM
O=C(NCc1ccc2c(c1)OCO2)C(=O)NCC1OCCN1S(=O)(=O)c1ccccc1 (stereo not given)	none (no result: GALK inh, KAT2A inh)
COc1ccc(C(=O)NCC23C=CC(O2)C2C(=O)N(Cc4ccccc4)C(=O)C23)cc1 (stereo not given)	rTrxR1 inhibitor 25µM
O=C(Nc1cccc(Cl)c1)N1CC2CCCN2c2ccccc21 (stereo not given)	none (no result: Giardia killer, GALK inh)
Cc1ccc(CN(C)C(=O)c2cccc(S(=O)(=O)N3CCc4ccccc4C3)c2)o1	rTrxR1 inhibitor 39.8µM (no result: GALK inh)
CCCC(=O)NC(=S)Nc1ccccc1C(=O)OC	none (no result: GALK inh)
Oc1cccc(C2c3[nH]c4ccccc4c3CCN2Cc2ccoc2)c1 (stereo not given)	rTrxR1 inhibitor 39.8µM
O=C(CN1C(=O)C(=O)N(CCC2=CCCCC2)C1=O)c1c[nH]c2ccccc12	none (no result: GALK inh)
Cc1cc(NC(=O)Cn2c(=O)oc3cc(S(=O)(=O)N4CCCC4)ccc32)ccc1Br	KAT2A inh inconclusive (no result: Giardia killer, GALK inh)
Cc1nc2c(o1)C(=O)c1ccccc1C2=Nc1ccccc1	Giardia killer -101 (no result: GALK inh, KAT2A inh)
C=C1c2cccc(OC)c2O[C@H](C(=O)OCC)[C@@H]1CC(CC)CCCC (stereo not given in full)	Pin1 inh inconclusive (no result: GALK inh)
c1coc(Cn2c(-c3ccco3)nc3ccccc32)c1	rTrxR1 inhibitor 3.16µM
Cc1[nH]c2ccccc2c1CC#N	none
O=C(CSc1nc2ccc([N+](=O)[O-])cc2[nH]1)c1ccc2ccccc2c1	none
CCOC(=O)c1ccc(NC(=O)Cn2nnc(-c3ccccc3F)n2)cc1	none
COC(=O)c1ccccc1NC(=O)C1=C(C)C(=O)OC12CCC(C)CC2 (stereo not given)	none (no result: Giardia killer, GALK inh)
COc1ccc(-c2cc(C(=O)N/N=C/c3cc(OC)c(OC)cc3OC)c3ccccc3n2)cc1	none (no result: GALK inh, KAT2A inh)
O=C(O)c1cc(N=Nc2c(O)ccc3ccccc23)cc(C(=O)O)c1	KAT2A inh inconclusive
COC1=C/C(=C/c2c(O)c(C#N)c3ccccn23)C=CC1=O	Pin1 inh inconclusive, rTrxR1 inhibitor 13µM
CCN(CC)CCCNc1nc2ccccc2c2[nH]c3ccc(OC)cc3c12	Giardia killer -84 (no result: GALK inh, KAT2A inh)
CN1CCN(c2ccccc2NC(=O)c2ccc([N+](=O)[O-])o2)CC1	Giardia killer -91.5

Screens from PubChem.
